Experiment [1] in a line: small molecules captured by biotinylated probe aFSTL3 – biochemical, small-molecule microarray, fluorescence 635/667, stem cell growth factor project, primary screen (AID 1064).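 Note: measures binding of the biotinylated anti-FSTL3 antibody to printed compounds.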 The note with it: higher = more signal.
A short description of experiment [2]: binders from COS7 lysate, DM2A8 probe, primary screen, torsin A project, cell lysate, small-molecule microarray, fluorescence 635/667 (AID 1065). The settings on record: higher = more signal, COS7 lysate expressing mutant human TOR1A.
The nature of experiment [3]: small molecules captured by biotinylated probe aFGF2 – biochemical, small-molecule microarray, fluorescence 635/667, stem cell growth factor project, primary screen (AID 1067).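 Note: measures binding of biotinylated aFGF2 protein to printed compounds on slides; z-score merges feature fluorescence and signal-to-noise across triplicate slides.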 The note with it: higher = more signal.
The nature of experiment [4]: small molecules captured by biotinylated probe aFGF10 – biochemical, small-molecule microarray, fluorescence 635/667, stem cell growth factor project, primary screen (AID 1071).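 Note: score merges 667 nm spot intensity and signal to noise from triplicate slides.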 The settings on record: higher = more signal.
The target in experiment [5] is Neurogenic locus notch homolog protein 2 (Homo sapiens) (UniProt Q04721). Put plainly: small molecules binding Notch2 protein – biochemical, small-molecule microarray, 635 nm fluorescence, stem cell growth factors, primary screen (AID 1073). The note with it: higher = more signal.
In experiment [6] the target is Pro-neuregulin-1, membrane-bound isoform (Homo sapiens) (UniProt Q02297). Put plainly: small molecules binding neuregulin-1 protein – biochemical, small-molecule microarray, fluorescence 635/667, psychiatric disease protein project, primary screen (AID 1075).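 Note: score combines 667 nm spot fluorescence with signal to noise.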 The settings on record: NRG1 binding, 635 nm fluorescence, higher = more signal.
Experiment [7] relates to Neuregulin-1 EGF-like domain. As to the kind of experiment: small molecules binding NRG1 EGF domain – biochemical, small-molecule microarray, 635 nm fluorescence, primary screen (AID 1081).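 Note: binding of the protein to compounds printed on small-molecule microarray slides.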 The settings on record: higher = more signal.
Experiment [8] can be described thus: FRG1 expression reporter modulators in myotubes – cell-based, C2C12 myotubes, firefly/Renilla luciferase, luminescence, FRG1 inhibition for FSHD, primary screen (AID 1084). The note with it: FRG1 promoter luciferase, higher = more signal, called active from +8 up or from −8 down.
Experiment [9] in a line: small molecules captured by biotinylated probe aFST – biochemical, small-molecule microarray, fluorescence 635/667, stem cell growth factor project, primary screen (AID 1086).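 Note: score merges 667 nm fluorescence with signal-to-noise of each printed compound spot.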 The note with it: higher = more signal.
The nature of experiment [10]: binders of probe aHhip on microarray, primary screen, stem cell growth factor project, biochemical, small-molecule microarray, fluorescence 635/667 (AID 1087).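 Note: score merges spot fluorescence at 667nm with spot signal to noise ratio.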 The settings on record: higher = more signal.
Experiment [11] relates to PRMT1 (protein arginine N-methyltransferase 1). Put plainly: small molecules binding arginine methyltransferase PRMT1 – biochemical, small-molecule microarray, 635 nm fluorescence, primary screen (AID 1088).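 Note: binding of Prmt1 protein to compounds spotted on small-molecule microarray slides.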 The settings on record: higher = more signal.
Experiment [12] can be described thus: growth effects on S. cerevisiae YJM789 – YJM789 clinical isolate, OD600, 24 h, basal, primary screen (AID 1089).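 Note: growth of clinical yeast isolate S. cerevisiae YJM 789 seeded 1000 cells per well; test concentration not given here.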 The note with it: higher = more signal, called active from +8 up or from −8 down.
The nature of experiment [13]: S. pombe growth modifiers, basal conditions – strain 972, OD600, 24 h, no modulator, primary screen (AID 1090).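 Note: basal condition with compound alone and no growth modifier present; test concentration not given here.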 The note with it: S. pombe 972 growth, higher = more signal, called active from +8 up or from −8 down.
A short description of experiment [14]: budding yeast growth modifiers under rapamycin – strain BY4716, OD600, 96 h, primary screen (AID 1091). Note: test concentration not given here. The note with it: S. cerevisiae BY4716 + rapamycin, higher = more signal, called active from +8 up or from −8 down.
Experiment [15] has as its target Torsin-1A-interacting protein 2 (Homo sapiens) (UniProt Q8NFQ8). As to the kind of experiment: small molecules binding lysate-expressed LULL1 – cell lysate, human LULL1 lysate, 635/667 nm fluorescence, primary screen (AID 1092).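 Note: probe is lysate of COS7 cells overexpressing human LULL1; score merges per-feature 667 nm fluorescence with signal-to-noise.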 The note with it: small-molecule microarray, hLULL1 lysate binding, 635 nm fluorescence; higher = more signal.
Experiment [16] is described as follows: optical density change of DRC41 E. coli – strain DRC41, OD650, 24 h, E. coli filamentation project, primary screen (AID 1093).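 Note: MC1000 strain lacking acrAB efflux and sulA so SOS filamentation is blocked; test concentration not given here.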 The settings on record: E. coli DRC41 growth, higher = more signal, called active from +8 up or from −8 down.
The nature of experiment [17]: probe aLefty2 binding to arrayed compounds – biochemical, biotinylated probe, 635/667 nm fluorescence, primary screen (AID 1094).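 Note: score merges spot fluorescence near 667 nm with spot signal-to-noise ratio.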 The settings on record: small-molecule microarray, higher = more signal.
The subject of experiment [18] is Noggin (protein binding on small-molecule microarray). As to the kind of experiment: small molecules binding Noggin protein – biochemical, 635/667 nm fluorescence, primary screen (AID 1095).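 Note: score merges 667 nm feature fluorescence with signal to noise over triplicate slides.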 The settings on record: 635 nm fluorescence, higher = more signal.
For experiment [19], the target named is Neurogenic locus notch homolog protein 3 (Homo sapiens) (UniProt Q9UM47). As to the kind of experiment: small molecules binding NOTCH3 protein – biochemical, 635/667 nm fluorescence, primary screen (AID 1096). The settings on record: small-molecule microarray, 635 nm fluorescence, higher = more signal.
Experiment [20] can be described thus: probe aEGFR binding to arrayed compounds – biochemical, biotinylated probe, 635/667 nm fluorescence, primary screen (AID 1097).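 Note: probe is a biotinylated anti-EGFR antibody binding compounds printed on slides; score combines fluorescence near 667 nm and signal to noise of each spot.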 The settings on record: small-molecule microarray, higher = more signal.

The structures appear in SMILES notation. Calls of active or inactive are those of the source.

Torsin-1A-interacting protein 2 (Homo sapiens), sequence (Q8NFQ8 whole entry, looked up): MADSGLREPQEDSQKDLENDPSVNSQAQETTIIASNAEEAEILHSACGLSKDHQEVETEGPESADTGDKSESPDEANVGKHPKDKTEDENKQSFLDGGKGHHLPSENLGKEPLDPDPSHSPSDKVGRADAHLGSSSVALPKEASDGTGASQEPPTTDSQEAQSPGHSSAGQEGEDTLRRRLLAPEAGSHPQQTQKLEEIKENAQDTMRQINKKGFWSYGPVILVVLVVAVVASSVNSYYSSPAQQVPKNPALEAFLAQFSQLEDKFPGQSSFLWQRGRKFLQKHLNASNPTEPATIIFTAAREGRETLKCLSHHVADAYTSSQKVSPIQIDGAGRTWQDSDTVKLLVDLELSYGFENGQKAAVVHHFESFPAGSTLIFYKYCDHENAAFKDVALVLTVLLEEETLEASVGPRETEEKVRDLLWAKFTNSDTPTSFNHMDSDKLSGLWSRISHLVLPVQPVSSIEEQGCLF
Neurogenic locus notch homolog protein 3 (Homo sapiens), sequence (Q9UM47 whole entry, looked up): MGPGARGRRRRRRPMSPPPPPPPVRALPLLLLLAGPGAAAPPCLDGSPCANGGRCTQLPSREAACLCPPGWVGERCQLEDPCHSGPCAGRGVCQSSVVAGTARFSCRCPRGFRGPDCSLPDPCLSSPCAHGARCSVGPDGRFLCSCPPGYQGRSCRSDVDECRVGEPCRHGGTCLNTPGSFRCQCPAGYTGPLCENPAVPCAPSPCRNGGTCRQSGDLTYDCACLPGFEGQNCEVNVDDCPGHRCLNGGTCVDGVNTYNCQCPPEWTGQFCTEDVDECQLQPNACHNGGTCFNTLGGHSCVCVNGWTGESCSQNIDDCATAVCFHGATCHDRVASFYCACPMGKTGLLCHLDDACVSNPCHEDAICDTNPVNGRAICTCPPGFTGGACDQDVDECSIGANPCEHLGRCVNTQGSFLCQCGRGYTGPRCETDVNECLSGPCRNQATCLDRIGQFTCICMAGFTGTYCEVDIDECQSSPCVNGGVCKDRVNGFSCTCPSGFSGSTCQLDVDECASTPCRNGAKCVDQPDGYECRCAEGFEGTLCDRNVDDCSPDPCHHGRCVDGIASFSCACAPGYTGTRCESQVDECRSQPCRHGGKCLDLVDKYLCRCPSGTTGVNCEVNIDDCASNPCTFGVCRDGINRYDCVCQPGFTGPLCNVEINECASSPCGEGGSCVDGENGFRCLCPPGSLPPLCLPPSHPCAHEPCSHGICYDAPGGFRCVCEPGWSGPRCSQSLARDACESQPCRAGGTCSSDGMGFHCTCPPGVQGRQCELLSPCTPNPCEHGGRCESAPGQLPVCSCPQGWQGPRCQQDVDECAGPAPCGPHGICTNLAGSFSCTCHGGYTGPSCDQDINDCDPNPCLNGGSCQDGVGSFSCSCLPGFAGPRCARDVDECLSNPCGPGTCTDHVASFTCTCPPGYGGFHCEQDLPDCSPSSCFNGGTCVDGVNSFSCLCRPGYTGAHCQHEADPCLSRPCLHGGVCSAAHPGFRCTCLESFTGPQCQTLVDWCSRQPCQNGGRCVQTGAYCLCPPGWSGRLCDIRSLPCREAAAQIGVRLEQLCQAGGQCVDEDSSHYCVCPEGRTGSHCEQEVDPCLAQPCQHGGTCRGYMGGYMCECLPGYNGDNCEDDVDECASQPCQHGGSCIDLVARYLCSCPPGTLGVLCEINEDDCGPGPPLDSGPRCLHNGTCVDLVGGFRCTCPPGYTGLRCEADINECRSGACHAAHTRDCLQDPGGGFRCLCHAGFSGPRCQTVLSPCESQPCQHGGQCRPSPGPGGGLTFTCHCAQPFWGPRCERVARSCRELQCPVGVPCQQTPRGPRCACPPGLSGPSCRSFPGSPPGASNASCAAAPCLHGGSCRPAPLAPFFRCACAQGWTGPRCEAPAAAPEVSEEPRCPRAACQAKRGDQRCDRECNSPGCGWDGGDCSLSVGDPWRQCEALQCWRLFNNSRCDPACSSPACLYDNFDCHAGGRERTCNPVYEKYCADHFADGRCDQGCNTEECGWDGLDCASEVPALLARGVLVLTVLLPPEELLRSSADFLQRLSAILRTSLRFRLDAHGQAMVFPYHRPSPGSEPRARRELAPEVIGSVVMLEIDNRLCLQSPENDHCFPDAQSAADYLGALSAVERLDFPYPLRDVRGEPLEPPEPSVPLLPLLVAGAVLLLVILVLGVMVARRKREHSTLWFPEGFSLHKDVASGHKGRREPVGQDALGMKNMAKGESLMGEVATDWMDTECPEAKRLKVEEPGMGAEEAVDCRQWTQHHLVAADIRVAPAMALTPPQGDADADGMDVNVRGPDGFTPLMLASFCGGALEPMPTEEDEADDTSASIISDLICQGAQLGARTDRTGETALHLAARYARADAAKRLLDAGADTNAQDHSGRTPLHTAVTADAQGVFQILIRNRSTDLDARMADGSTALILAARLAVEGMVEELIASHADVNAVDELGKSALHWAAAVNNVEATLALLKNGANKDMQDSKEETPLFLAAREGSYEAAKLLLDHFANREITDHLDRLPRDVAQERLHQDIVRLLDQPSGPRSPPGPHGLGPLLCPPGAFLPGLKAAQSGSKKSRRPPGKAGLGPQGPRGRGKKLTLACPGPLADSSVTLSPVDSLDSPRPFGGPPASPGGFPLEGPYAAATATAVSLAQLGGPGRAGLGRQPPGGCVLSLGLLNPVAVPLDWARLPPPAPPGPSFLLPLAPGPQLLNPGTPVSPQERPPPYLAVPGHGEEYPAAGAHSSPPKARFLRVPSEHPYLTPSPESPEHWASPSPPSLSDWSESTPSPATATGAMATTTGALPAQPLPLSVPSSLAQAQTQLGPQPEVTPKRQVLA
Pro-neuregulin-1, membrane-bound isoform (Homo sapiens), sequence (Q02297 whole entry, looked up, the tested form may be a part, canonical isoform): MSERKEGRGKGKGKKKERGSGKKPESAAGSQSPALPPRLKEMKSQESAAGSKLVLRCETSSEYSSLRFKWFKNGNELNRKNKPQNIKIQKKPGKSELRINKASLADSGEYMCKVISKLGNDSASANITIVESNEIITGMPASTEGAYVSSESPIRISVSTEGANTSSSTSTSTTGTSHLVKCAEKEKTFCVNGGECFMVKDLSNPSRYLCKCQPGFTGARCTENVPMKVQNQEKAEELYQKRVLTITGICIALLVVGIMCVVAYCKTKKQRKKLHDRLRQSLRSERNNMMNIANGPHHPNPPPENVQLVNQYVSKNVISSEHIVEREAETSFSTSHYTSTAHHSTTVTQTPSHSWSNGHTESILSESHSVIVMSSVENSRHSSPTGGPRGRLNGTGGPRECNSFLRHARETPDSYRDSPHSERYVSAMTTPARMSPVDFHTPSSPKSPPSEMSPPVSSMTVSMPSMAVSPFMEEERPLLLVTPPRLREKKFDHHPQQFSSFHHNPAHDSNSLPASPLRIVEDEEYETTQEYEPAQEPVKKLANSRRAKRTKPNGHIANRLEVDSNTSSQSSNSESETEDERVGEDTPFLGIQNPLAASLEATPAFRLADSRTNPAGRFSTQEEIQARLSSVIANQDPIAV

For `C[C@@H]1ON(c2cccc(C(=O)OC(C)(C)C)c2)[C@H](c2ccc(Br)cc2)[C@H]1C(=O)N1C(=O)OC[C@H]1Cc1ccccc1`, the composite z-score is -0.532 in experiment [1]; 0.351 in [2]; -0.031 in experiment [3]; 0.511 in experiment [4]; 1.37 in experiment [5]; 0.457 in experiment [6]. Moreover, the composite z-score in experiment [7] was 0.958; in experiment [9], 0.625; in experiment [10] it was 0.245; in experiment [11], 1.54; in experiment [15], 1.5; in experiment [17], -0.0408. The composite z-score in experiment [18] is 0.57; in experiment [19], 1.12; in experiment [20], -0.0039. Besides, the z-score in experiment [8] was -0.295 (inactive); in experiment [12] it was 0.912 (inactive); in experiment [13], 1.38 (inactive); in experiment [14], 0.528 (inactive); in [16] it was -0.448 (inactive).
For `O=C1NC(=O)C2C1C=CC(C(O)Cc1ccccc1)N2Nc1ccc(Cl)cc1Cl` (stereo not given), the composite z-score was 0.536 in [1]; -0.169 in experiment [2]; -0.0374 in experiment [3]; -0.634 in experiment [4]; 0.614 in [5]; 2 in experiment [6]. The composite z-score in [7] was 0.371; in experiment [9] it was 0.337; in experiment [10], 0.176; in [11] it was -0.403; in experiment [15] it was 3.21; in experiment [17] it was -0.0134. Besides, the composite z-score in experiment [18] was -0.49; in experiment [19], 0.332; in [20], -0.096. Further, the z-score was 1.53 (inactive) in [8]; -4.33 (inactive) in experiment [12]; -1.51 (inactive) in experiment [13]; -0.125 (inactive) in experiment [14]; 0.177 (inactive) in experiment [16].
As to `CCCC#C[Si](O[C@H](CC)c1cn([C@H](CO)Cc2ccccc2)nn1)(C(C)C)C(C)C`, the composite z-score was -0.503 in [1]; 0.236 in [2]; -0.0856 in experiment [3]; 0.449 in [4]; 0.769 in experiment [5]; 0.471 in [6]. Besides, the composite z-score in experiment [7] was 0.988; in [9] it was -0.0393; in experiment [10] it was -0.0003; in experiment [11], 0.869; in experiment [15], 1.48; in [17], 0.0166. Also, the composite z-score was 0.681 in experiment [18], 0.584 in [19] and -0.0563 in [20]. In addition, the z-score in experiment [8] is 0.889 (inactive); in experiment [12], -0.843 (inactive); in experiment [13], -10.7 (active); in experiment [14] it was -2.6 (inactive); in [16], 0.858 (inactive).
Regarding `C=C/C=C/[C@H]1C(=C)CN([C@@H](Cc2ccccc2)C(=O)OC)[C@@H]1[C@H](O)Cc1ccccc1`, the composite z-score in [1] is 0.042; in experiment [2], -0.951; in experiment [3] it was -0.203; in experiment [4], -0.189; in experiment [5], -1.06; in [6], -0.824. Also, the composite z-score in experiment [7] is -0.5; in experiment [9], -0.364; in [10] it was -0.455; in experiment [11], -0.473; in [15], 0.428; in [17], -0.149. For the same compound, the composite z-score was -0.219 in experiment [18], -0.0424 in experiment [19] and -0.316 in experiment [20]. Also, the z-score is -0.164 (inactive) in experiment [8]; -0.15 (inactive) in [12]; -1.35 (inactive) in [13]; -0.557 (inactive) in experiment [14]; 0.311 (inactive) in [16].
Regarding `CCOC(=O)C[C@H]1[C@H](OC(=O)Cc2ccc3c(c2)OCO3)[C@@H](NC(=O)c2ccc(-c3ccccc3)cc2)c2cc(OCCCO)ccc2N1C(=O)c1ccc2ccccc2n1`, the composite z-score in [1] is -0.472; in [2] it was 0.783; in experiment [3], -0.131; in experiment [4], 0.228; in experiment [5] it was 0.399; in [6], 0.281. The composite z-score in experiment [7] is 0.167; in [9], 0.0972; in [10] it was -0.236; in experiment [11] it was 0.0972; in experiment [15], 0.417; in [17], -0.168. Further, the composite z-score in [18] was 0.0955; in [19], 0.257; in experiment [20], -0.0661. The z-score was -4.52 (inactive) in [8]; -1.84 (inactive) in experiment [12]; -2.89 (inactive) in experiment [13]; -1.13 (inactive) in experiment [14]; 1.63 (inactive) in experiment [16].

For the origin of these results see PubChem BioAssay.
